Our source for the max response, Potency and outcome values is PubChem BioAssay (NCATS).

Structures are written as SMILES. Records with an inconclusive call do not appear. Calls of active or inactive are those of the source. Calls follow the shape of the dose curve; as a rule, active = well fitted inhibition curve with a large enough effect; inconclusive = small, poorly fitted or top-dose-only effect; inactive = flat fitted curve, though single readings scatter.
% is scaled to controls: 0 for no effect and ±100 for the full control effect; potency is read from the fitted curve at half-maximal effect.

The test system of the test is CRL-7250. Put plainly: Cytotoxic Profiling of Annotated Libraries Using Quantitative High-Throughput Screening (AID 1296008). Also: nearly all actives have a fitted effect of over 60% in size. The settings on record: Five cell lines viability, CellTiter-Glo ATP luminescence, 48-72 h; max response: active compounds read low. In outline: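 Cytotoxicity was measured as CellTiter-Glo ATP luminescence, read after 10 min at room temperature. Compound treatment of the cells lasted 48 or 72 hr at 37 degrees Celsius in a qHTS format.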
Background: ATP-based viability assays read luminescence as a measure of living cells.
Turning to `CC1(O)CC(O)C2(O)C=COC(O[C@@H]3O[C@H](CO)[C@@H](O)[C@H](O)[C@H]3O)C12` (some centres undefined), the max response is -2.75% (inactive).

As for `Nc1nc2c(ncn2[C@@H]2O[C@H](CO)[C@@H](O)[C@H]2O)c(=O)[nH]1`, the max response was -5% (inactive).

Consider `C=C1C(O)C(O)C2(CC3C(C)=CCC4C(C)(CO)CCCC34C)OC2C1O` (centres undefined), for which the max response was -2.93% (inactive).

As to `CCOCCn1nc(CC)c2nc(N3CCC(C(=O)O)CC3)nc(Nc3cc(C)ccn3)c21`, the max response is -0.41% (inactive).

On to `CN(C)C/C=C/C(=O)Nc1cccc(C(=O)Nc2ccc(Nc3nccc(-c4cccnc4)n3)cc2)c1`, for which the Potency is 7310 nM (active).

`C/C=C(\C)C(=O)OCC1OC(OC2OC(COC(=O)/C(C)=C/C)C(OC3OC(CO)C(OC(=O)/C(C)=C/C)C(OC(=O)/C(C)=C/C)C3O)C(O)C2O)C(O)C(O)C1OC1OC(CO)C(OC(=O)/C(C)=C/C)C(OC(=O)/C(C)=C/C)C1O` (centres undefined): the max response is -8.02% (inactive).

Take `COC(=O)C12CCC(C)C(C)C1C1=CCC3C4(C)CCC(OC(C)=O)C(C)(C)C4CCC3(C)C1(C)CC2` (centres undefined): the max response was -3.42% (inactive).

Regarding `COC1CC(O[C@H]2CC[C@@]3(C)C(=CC[C@]4(O)C3[C@H](OC(C)=O)[C@@H](OC(=O)c3ccccc3)[C@]3(C)[C@@H](C(C)=O)CC[C@@]34O)C2)OC(C)C1OC1CC(OC)C(OC2CC(OC)C(OC3OC(C)C(OC4OC(CO)C(O)C(O)C4O)C(OC)C3O)C(C)O2)C(C)O1` (some centres undefined), the result was inactive.

Consider `O=S(=O)(NCC1CC1)c1ccc(Nc2nccc(N3CCCc4cc(O)ccc43)n2)cc1`, for which the Potency was 1160 nM (active).

Take `CNS(=O)(=O)CC1CCC(N(C)c2ncnc3[nH]ccc23)CC1` (centres undefined): the max response was 2.42% (inactive).

Turning to `C/C(=C\CCC(C)CCO)C(=O)O[C@@H]1[C@@H](O)[C@H](OC2OC=C(C(=O)O)C3CCC(C)(O)C23)O[C@H](CO)[C@H]1O` (some centres undefined), the call was inactive.

As for `C[C@H](Oc1ccc(S(C)(=O)=O)cc1C(=O)N1CCN(c2ncc(C(F)(F)F)cc2F)CC1)C(F)(F)F`, the molecule was called inactive.

As to `CC(=O)O[C@H]1C[C@@]2(C)[C@@H](CC[C@H]3[C@@]4(C)C=CC(=O)[C@@H](C)[C@@H]4[C@H](O)C(=O)[C@@]32C)/C1=C(/CCC=C(C)C)C(=O)O`, the max response was -28.1% (inactive).

Regarding `C[C@@H]1CN(Cc2ccccc2)C[C@H]1c1nc2c(cnn2C2CCOCC2)c(=O)[nH]1`, the max response is -0.22% (inactive).

For the molecule `COC(=O)CCc1cc2ccoc2c(OC)c1O[C@@H]1O[C@H](CO)[C@@H](O)[C@H](O)[C@H]1O`, the max response is -7.38% (inactive).

Take `COc1ccc(Cl)c(Nc2nc3ccccc3nc2NS(=O)(=O)c2cccc(NC(=O)C(C)(C)N)c2)c1`: the max response was -18.5% (inactive).

Regarding `CC[C@H](CO)Nc1nc(NCc2ccc(-c3ccccn3)cc2)c2ncn(C(C)C)c2n1`, the Potency is 92 nM (active).

Consider `CC(C)C[C@H](CC(=O)NO)C(=O)N[C@@H](Cc1ccc2ccccc2c1)C(=O)N[C@@H](C)C(=O)NCCN`, for which the max response is -4.14% (inactive).

For the molecule `O=C(O)c1ccc(OC2OC(CO)C(O)C(O)C2O)cc1` (centres undefined), the call was inactive.

Take `C[C@H](NC(=O)CCc1nc2ccccc2c(=O)[nH]1)c1ccccc1`: the max response was -24% (inactive).

In the case of `CC1(C)CC[C@]2(C(=O)O)CC[C@]3(C)C(=CCC4[C@@]5(C)CC[C@H](O[C@@H]6O[C@H](CO)[C@@H](O)[C@H](O)[C@H]6O[C@@H]6O[C@H](CO)[C@@H](O)[C@H](O)[C@H]6O)[C@@](C)(CO)C5CC[C@]43C)[C@@H]2C1` (some centres undefined), the max response is -6.6% (inactive).

For the molecule `O=C(O)c1ccc(CN2CCC(CN[C@@H]3C[C@H]3c3ccccc3)CC2)cc1`, the max response was -10.5% (inactive).

Regarding `CC1C(=O)CC2C3CCC(C(=O)O)C12CC3(C)CO` (centres undefined), the max response was -22.2% (inactive).

For `OC[C@H]1O[C@@H](Oc2cc(O)c3c(c2)O[C@@H](c2ccc(O)cc2)[C@H](O)C3)[C@H](O)[C@@H](O)[C@@H]1O`, the max response is -1.22% (inactive).

Turning to `NC(=O)Nc1cc(-c2cccc(F)c2)sc1C(=O)NC1CCCNC1` (centres undefined), the max response was -112% (inactive).

For `CC(C)NCC(C(=O)N1CCN(c2ncnc3c2C(C)CC3O)CC1)c1ccc(Cl)cc1` (centres undefined), the max response was -1.68% (inactive).

On to `CCO[C@@H]1OC(=O)C[C@@H]1NC(=O)[C@@H]1CCCN1C(=O)[C@@H](NC(=O)c1ccc(N)c(Cl)c1)C(C)(C)C`, for which the max response was 1.63% (inactive).

Consider `CC1(C)CC[C@]2(C(=O)O[C@@H]3O[C@H](CO)[C@@H](O)[C@H](O)[C@H]3O)CC[C@]3(C)C(=CCC4[C@@]5(C)C[C@@H](O)[C@H](O)[C@](C)(C=O)C5CC[C@]43C)[C@@H]2[C@@H]1O` (some centres undefined), for which the molecule was classed as inactive.

For `O=C(O)/C=C/c1ccc(O)c(O[C@@H]2O[C@H](CO)[C@@H](O)[C@H](O)[C@H]2O)c1`, the molecule was classed as inactive.

Turning to `CN(C)CC1CCOC1(c1ccccc1)c1ccccc1` (centres undefined), the max response is -5.19% (inactive).

`O=C1CC2(CCCC2)[C@H](O)C(=O)N1CCCCN1CCN(c2ncccn2)CC1`: the max response was 2.44% (inactive).

As to `CC(C)/C=C1\NC(=O)C(C(C)C)n2c1nc1c(c2=O)C=CC=CO1` (centres undefined), the max response was -11.8% (inactive).

As for `CCC(C)C(=O)O[C@H]1CCC=C2C=C[C@H](C)[C@H](CC[C@@H](O)C[C@@H](O)CC(=O)O)[C@H]21` (some centres undefined), the Potency is 7960 nM (active).

As to `COc1cc(O)cc(C)c1C(=O)OC1C(CO)OC(OC2C(O)C(O)C(O)C(O)C2O)C(O)C1O` (centres undefined), the max response was -0.0302% (inactive).

Take `Cc1cc(O)c(-c2ccc([C@@H](C)CN(C)C)cc2)c2c1[nH]c(=O)c1sccc12`: the Potency was 116 nM (active).

Take `C=CC1C(OC2OC(CO)C(O)C(O)C2O)OC=C2C(=O)N3C(C(=O)O)Cc4c([nH]c5ccccc45)C3CC21` (centres undefined): the result was inactive.

Regarding `C=C1OC2CC(C(=O)O)C=CC2NC1=O` (centres undefined), the max response was -1.3% (inactive).

`C=CC1C(OC2OC(CO)C(O)C(O)C2O)OC=C(C(=O)OC)C1CC1CC(=O)CC(CCc2ccc(O)cc2)O1` (centres undefined): the max response is 3.27% (inactive).

`CCOC(=O)CCN(C(=O)c1ccc2c(c1)nc(CNc1ccc(C(=N)N)cc1)n2C)c1ccccn1`: the max response is 2.71% (inactive).
